# KCNH2 WT inh = qHTS for Inhibitors of KCHN2 3.1: Wildtype qHTS; U2OS, BacMam KCNH2, thallium flux FluxOr; active compounds read low; activity change, % at 1.84 µM; actives 0.37% (n = 340,000);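 active = maximum activity change below -70%; inconclusive = maximum activity change between -70% and -50%; inactive = maximum activity change above -50%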; note: % is set by controls: 0 for no effect and ±100 for the full control effect
#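 U2OS cells transduced with wild-type KCNH2 virus are loaded with FluxOr dye for 45 min, and thallium flux is measured in kinetic reads before and after stimulation buffer. Rate constants are normalized to DMSO controls.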
# HEK293 tox = qHTS of GLP-1 Receptor Inverse Agonists: Cytotox Screen; HEK293 cAMP-luciferase reporter cells, luminescence, 24 h; Potency, µM (top dose mostly 38.3 µM), inactives show top-dose activity change, negative = inhibition, most hits filed as inhibitors; actives 0.13% (n = 410,000); AID 624418, 2012;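 note: loss of luciferase light is scored as toxicity; potency is the fitted concentration of half-maximal effect; % is set by controls: 0 for no effect and ±100 for the full control effect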
#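 Luminescence readout: signal drop marks cytotoxicity. Plated cells grew 12 h at 37 °C, 5% CO2, received 23 nL compound for 24 h, then got luciferase reagent, read after 12 min at RT.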
# GLP1R inv ag = qHTS of GLP-1 Receptor Inverse Agonists (Inhibition Mode). Glucagon-like peptide 1 receptor (Homo sapiens), P43220. HEK293 GLP-1R CRE-luciferase, luminescence, 24 h; GLP-1R form is constitutively active. Potency, µM (titrated, usually from 38.3 µM), inactives show top-dose activity change, negative = inhibition, hits mostly inhibitors. actives 1.6% (n = 410,000). AID 624417, 2012; note: potency is the fitted concentration of half-maximal effect; % is set by controls: 0 for no effect and ±100 for the full control effect; nearly all actives have a fitted effect of over 55% in size
#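 Assay principle: reduced luminescence from a cAMP-responsive reporter in HEK293 cells co-expressing a constitutively active GLP-1R. Conditions: 24 hr compound incubation, 37 deg C, 5% CO2.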
# GLS inhibitor = qHTS for Inhibitors of Glutaminase (GLS) | Glutaminase kidney isoform, mitochondrial (Homo sapiens), O94925 | GLS enzymatic activity, qHTS titration | Potency, µM (series often up to 45.5 µM), without a hit: at the top dose activity change, negative = inhibition, usual class: inhibitors | actives 0.21% (n = 410,000); note: potency is the fitted concentration of half-maximal effect; % is set by controls: 0 for no effect and ±100 for the full control effect
# Target sequence (O94925 whole entry, looked up, canonical isoform): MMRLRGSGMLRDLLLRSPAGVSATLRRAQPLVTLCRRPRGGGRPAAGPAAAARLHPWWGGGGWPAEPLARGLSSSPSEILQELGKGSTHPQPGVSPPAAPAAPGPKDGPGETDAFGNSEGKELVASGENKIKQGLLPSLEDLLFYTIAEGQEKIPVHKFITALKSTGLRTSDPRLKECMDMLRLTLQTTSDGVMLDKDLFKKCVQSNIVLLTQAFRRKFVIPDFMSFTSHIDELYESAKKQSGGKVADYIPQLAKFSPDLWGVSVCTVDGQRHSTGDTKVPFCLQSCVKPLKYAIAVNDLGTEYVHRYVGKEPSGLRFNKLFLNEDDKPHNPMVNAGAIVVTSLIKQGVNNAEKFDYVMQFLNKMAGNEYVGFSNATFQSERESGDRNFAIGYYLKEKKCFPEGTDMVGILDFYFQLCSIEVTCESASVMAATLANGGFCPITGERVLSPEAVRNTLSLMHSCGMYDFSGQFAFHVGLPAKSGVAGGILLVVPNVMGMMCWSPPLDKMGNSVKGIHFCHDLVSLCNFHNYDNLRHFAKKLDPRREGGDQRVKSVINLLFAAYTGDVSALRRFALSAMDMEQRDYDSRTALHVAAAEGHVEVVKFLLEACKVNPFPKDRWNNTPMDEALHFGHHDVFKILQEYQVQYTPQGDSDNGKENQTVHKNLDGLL
#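 hKGA; 45 mM KH2PO4 pH 8.2 + 0.02% Tween-20; cpd via pin tool; 1 mM Gln soln; GluOx/HRP/Amplex Red; RT 30 min; fluor. t0 & final.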
# GLP-1R agonist = qHTS of GLP-1 Receptor Agonists; Glucagon-like peptide 1 receptor (Homo sapiens), P43220; HEK293 GLP-1R CRE-luciferase, luminescence, 4-6 h; cells express a hypersensitive GLP-1R form; Potency, µM (series often up to 45.6 µM), inactives show top-dose activation, usual class: activators; actives 0.007% (n = 380,000); AID 624172, 2012; note: potency is the fitted concentration of half-maximal effect; % of control where 0% means no effect
# KCNH2 3.1 inh = qHTS for Inhibitors of KCHN2 3.1: Mutant qHTS; activity change, % (tested at about 1.8 µM); actives 0.95% (n = 340,000); AID 720553, 2013; Potassium voltage-gated channel subfamily H member 2, brain isoform KCNH2 3.1 (human); U2OS KCNH2 3.1, thallium flux FluxOr; active compounds read low;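 active = maximum activity change below -70%; inconclusive = maximum activity change from -70% to -50%; inactive = maximum activity change above -50%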;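 note: thallium influx rate constant from kinetic fluorescence after stimulation buffer; % is set by controls: 0 for no effect and ±100 for the full control effect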
#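 Thallium flux via FluxOr fluorescence (Red40 quencher, 45 min loading) in U2OS cells virally expressing the KCNH2 3.1 isoform (1.77 x 10^8 /mL virus, overnight at 37 C). Rate constants from 2-min kinetic reads post-stimulation, normalised to positive and negative controls.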
# * hit, by the source's call; i = inactive; ? = inconclusive; / = not tested or not shown; [ ] = another dose, or the depositor's remark. Only some compounds are listed: those with a hit (about 2.8% of all), similar ones and a draw of the others. Unless noted, calls come from the whole dose curve; as a rule, active = well fitted curve in the direction sought with a large enough effect; inconclusive = small, poorly fitted or top-dose-only effect, or another doubt; inactive = no such curve, though single readings can be large; an effect the other way counts as inactive or inconclusive.
SMILES,KCNH2 WT inh,HEK293 tox,GLP1R inv ag,GLS inhibitor,GLP-1R agonist,KCNH2 3.1 inh
CCn1nc(C)c(CN2CCC(C(=O)Nc3cccc(-c4cccc(F)c4)c3)CC2)c1C,?,0%,?,11%,1%,-78*
O=C(CCCCCn1c(=O)[nH]c2ccccc2c1=O)NCCCN1CCN(c2ccccc2F)CC1,?,0%,?,19%,6%,-70*
CCCCNC(=O)C1=C(N)C(C(=O)Nc2ccc(C)c(S(=O)(=O)N3CCCCC3)c2)SC1=Nc1ccc(C)cc1C (configuration not stated),-1,9%,13µM*,0%,-5%,7
Cc1c(C)c2cc(Cl)c(OCC(=O)Nc3ccccn3)cc2oc1=O,10,0%,9%,-16%,2%,1
Cc1ccccc1NC(=O)CNC(=O)c1ccc(C(F)(F)F)cc1,0,2%,-4%,-7%,1%,5
CCn1c(-c2ccccc2)c[nH]c1=S,2,-24%,-15%,-1%,1%,9
CCOC(=O)[C@]12CCCC=C1N(Cc1ccco1)C(=O)[C@H](CC(=O)NCCCOC)C2,/,-6%,11%,4%,-8%,/
CCCc1ccc(S(=O)(=O)N2CCC(Oc3ccc(-n4cnnn4)cc3)CC2)cc1,/,1%,0%,-4%,/,/
N/C(=N\OC(=O)c1cccc2ccccc12)c1ccccn1,-2,4µM*,?,0%,10%,-3
O=C(Nc1ccnn1C1CCN(CCCc2ccccc2)CC1)c1ccccc1Cl,-120*,3%,?,10%,-6%,-112*
CN(C)CCNc1ncnc2c1cnn2-c1cccc(Cl)c1,/,-4%,?,6%,/,/
O=C(CN1CCN(S(=O)(=O)N2CCCCC2)CC1)Nc1cc(Cl)cc(Cl)c1,11,8%,?,-3%,16%,10
COc1ccc(C(=O)NCCCN2CCOCC2)cc1OC,-13,-10%,30%,8%,-10%,-4
O=C(C1CC12CCCC2)N1CCC(CO)(Cc2ccccc2Cl)CC1 (configuration not stated),31,0%,10µM*,0%,-2%,6
Cc1ccc(C2CC(c3cccs3)=NN2C(=O)CSC2=NCCS2)cc1 (configuration not stated),-4,-5%,4.5µM*,0%,-2%,-6
Cc1cccc(OCC(=O)N(Cc2ccc(N(C)C)cc2)Cc2ccco2)c1C,/,2%,10µM*,7%,/,/
Cc1cc(-c2cc(-c3ccccc3)on2)nc(NC2CCCC2)n1,0,26%,?,-1%,-1%,-70*
COc1ccc(CN2C(=S)NC(C)(C)CC2(C)O)cc1 (configuration not stated),-142*,?,?,5%,-3%,16
CN(C)CCNc1oc(COc2ccc(-c3ccccc3)cc2)nc1C#N,37,-11%,0%,-3%,-19%,-72*
CCCCCC(=O)N1C[C@H](O)[C@@H](n2cc(-c3ccc(F)cc3)nn2)C[C@@H]1c1ccc(OC)cc1,20,-24%,11µM*,-6%,5%,-39
COC(=O)c1ccccc1NC(=O)CCCn1c(=O)c2cccn2c2cccnc21,/,24%,5%,-18%,/,/
CC(C)CC1NC(=O)N(CC(=O)Nc2ccc(OCc3ccccc3)cc2)C1=O (configuration not stated),0,-11%,11µM*,5%,4%,-30
Cc1ccc(C(=O)N2CCC(C(=O)c3ccc(F)cc3)CC2)cc1,24,0%,?,13%,-1%,-14
O=C(Nc1ccc(F)cc1)C1CCCN(c2ncnc3c2nc2n3CCCCC2)C1 (configuration not stated),/,1%,?,6%,/,/
O=C(Nc1ccccc1Cl)c1cc(C2CCCCN2C(=O)c2ccccc2)on1 (configuration not stated),/,3%,?,-6%,17%,/
SMILES,KCNH2 WT inh,HEK293 tox,GLP1R inv ag,GLS inhibitor,GLP-1R agonist,KCNH2 3.1 inh
O=S(=O)(c1cccc(F)c1)N1CCc2sccc2C1c1ccc(OC(F)(F)F)cc1 (configuration not stated),-2,-2%,7.9µM*,-6%,-1%,-12
COCCN1CCn2c(nc3cc(NC(=O)NC4CCCCC4)ccc32)C1,3,8%,3%,3%,3%,-3
Cc1ccc(NC(=O)CN2C(=O)C3(SCC(=O)N3c3cccc(Cl)c3)c3ccccc32)cc1C (configuration not stated),/,-13%,?,3%,10%,/
CN1CCN(c2ncc3c(n2)CCN(Cc2ccc(Br)s2)C3)CC1,/,-21%,3.2µM*,14%,/,/
NCC(c1ccccc1)c1c[nH]c2ccccc12 (configuration not stated),-4,-12%,?,5%,4%,12
CC1(C)C(/C=C/C=C/C=C/C=C2\N(CCCCS(=O)(=O)O)c3ccc4ccccc4c3C2(C)C)=[N+](CCCCS(=O)(=O)[O-])c2ccc3ccccc3c21,-2,-23%,-8%,6.3µM*,10%,22
N#Cc1ccc(S(=O)(=O)N2CCCN(c3nc4ccc(Cl)cc4s3)CC2)cc1,-74*,-6%,-27%,2%,-3%,-95*
O=C(NCc1ccccc1Cl)c1ccc(CS(=O)(=O)c2ccccc2)o1,-8,4%,3%,-9%,-2%,12
CCCCN(Cc1ccco1)S(=O)(=O)c1csc(C(N)=O)c1,-159*,5%,?,1%,-2%,-182*
NS(=O)(=O)c1ccc(NCc2c(F)cccc2Cl)cc1,7,-18%,-20%,7%,2%,-1
COc1ccc(NC(=O)C2CC(=O)N(CCc3ccc(F)cc3)C2)c(OC)c1 (configuration not stated),-5,1%,4%,8%,9%,5
Cc1onc(-c2ccccc2Cl)c1C(=O)Nc1nnc(-c2ccc(F)cc2)s1,-8,-9%,?,21%,-2%,0

# Source: PubChem (National Center for Advancing Translational Sciences (NCATS))
